This passage reports outcome and AC50 results from PubChem BioAssay (EPA / NIEHS).

Values joined by “and” are separate entries in the source; they are usually repeats but may differ in a detail not shown here. Identical values can stand only once. More than one record can exist for a structure, and the calls need not agree. Active and inactive are the calls of the source. Rule for the calls: active = hit-call score of the fitted dose curve at least 0.9, where 1 is the maximum; inactive = score below 0.9.

Read-out in one assay: Decorin, DCN (gene 1634)
Kind of assay: BSK_MyoF_Decorin: BioMAP Diversity Plus: MyoF Assay for Decorin Biomarker Activity (AID 2284265). To be noted: primary human lung fibroblasts. An outline of the steps:
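ELISA readout of decorin, 24 h post-dosing; primary human lung fibroblast (MyoF) culture; gain-of-signal fit vs DMSO baseline.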

The nature of assay [1]: BSK_MyoF_SRB: Viability Assessment in the BioMAP Diversity Plus: MyoF Assay (AID 2284267).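 Note: total protein by SRB absorbance in parallel cultures as cytotoxicity measure.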 To be noted: primary human lung fibroblasts. An outline of the steps:
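Human lung fibroblasts dosed with chemical and assessed 24 h later for overt cytotoxicity in parallel cultures. Total protein quantified by sulforhodamine B staining (0.1% SRB after 10% TCA fixation), read at 560 nm, analysed in positive direction versus DMSO baseline.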

Read-out in assay [2]: Matrix Metallopeptidase 1 (MMP1), MMP1 (gene 4312)
In words: BSK_MyoF_MMP1: BioMAP Diversity Plus: MyoF Assay for Matrix Metallopeptidase 1 (MMP1) Biomarker Activity (AID 2284268). Particulars: primary human lung fibroblasts. An outline of the steps:
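Cells: human lung fibroblasts. Exposure: 24 h chemical dosing. Detection: ELISA for MMP1. Analysis: upward fitting against DMSO negative control.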

Read-out in assay [3]: TIMP metallopeptidase inhibitor 1 (TIMP1), TIMP1 (gene 7076)
Kind of assay: BSK_MyoF_TIMP1: BioMAP Diversity Plus: MyoF Assay for TIMP metallopeptidase inhibitor 1 (TIMP1) Biomarker Activity (AID 2284269). To be noted: primary human lung fibroblasts. In a few lines:
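Primary human lung fibroblasts, MyoF multiplex system; chemical exposure 24 h; TIMP-1 by ELISA; positive fitting direction vs DMSO control.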

Read-out in assay [4]: Interleukin-1 alpha (IL1a), IL1A (gene 3552)
In words: BSK_BF4T_IL1a: BioMAP Diversity Plus: BF4T Assay for Interleukin-1 alpha (IL1a) Biomarker Activity (AID 2284264). Particulars: primary human bronchial epithelial cells with fibroblasts. An outline of the steps: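 Human bronchial epithelial cells co-cultured with dermal fibroblasts, dosed and read at 24 h. Secreted/surface IL-1α quantified by ELISA; gain-of-signal fitted relative to DMSO baseline. Parallel SRB total-protein staining tracked cytotoxicity.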

Read-out in assay [5]: KRT18 (gene 3875)
In words: BSK_BF4T_Keratin818: BioMAP Diversity Plus: BF4T Assay for Keratin 818 Biomarker Activity (AID 2284266). Particulars: primary human bronchial epithelial cells with fibroblasts. An outline of the steps: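 Co-culture of human bronchial epithelial cells and dermal fibroblasts, chemical exposure 24 h. Keratin 8/18 measured by ELISA; positive-direction fit vs DMSO. SRB total protein run in parallel cultures for cytotoxicity.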

Read-out in assay [6]: Matrix Metallopeptidase 1 (MMP1), MMP1 (gene 4312)
In words: BSK_BF4T_MMP1: BioMAP Diversity Plus: BF4T Assay for Matrix Metallopeptidase 1 (MMP1) Biomarker Activity (AID 2284270). To be noted: primary human bronchial epithelial cells with fibroblasts. An outline of the steps: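 Co-culture of human bronchial epithelial cells and dermal fibroblasts; MMP-1 levels measured by ELISA 24 hours after chemical dosing, relative to DMSO. Cytotoxicity checked in parallel cultures by SRB total-protein staining.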

Read-out in assay [7]: Plasminogen Activator Inhibitor-1 (PAI1), SERPINE1 (gene 5054)
In words: BSK_BF4T_PAI1: BioMAP Diversity Plus: BF4T Assay for Plasminogen Activator Inhibitor-1 (PAI1) Biomarker Activity (AID 2284273). To be noted: primary human bronchial epithelial cells with fibroblasts. In a few lines: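 Co-culture of human bronchial epithelial cells and dermal fibroblasts exposed to compound for 24 h. PAI-1 measured by ELISA; activity fitted in positive direction versus DMSO. Parallel SRB staining assessed overt cytotoxicity.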

Read-out in assay [8]: Matrix Metallopeptidase 9 (MMP9), MMP9 (gene 4318)
Kind of assay: BSK_BF4T_MMP9: BioMAP Diversity Plus: BF4T Assay for Matrix Metallopeptidase 9 (MMP9) Biomarker Activity (AID 2284276). Particulars: primary human bronchial epithelial cells with fibroblasts. In a few lines:
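Co-culture of human bronchial epithelial cells and dermal fibroblasts dosed for 24 h; MMP-9 quantified by ELISA and fitted upward versus DMSO. Cytotoxicity monitored in parallel cultures by SRB total-protein staining at the biomarker time point.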

Read-out in assay [9]: Interleukin-8 (IL8), CXCL8 (gene 3576)
Kind of assay: BSK_IMphg_IL8: BioMAP Diversity Plus: IMphg Assay for Interleukin-8 (IL8) Biomarker Activity (AID 2284277). Particulars: primary human endothelial cells with macrophages. An outline of the steps: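 Co-culture of human venular endothelial cells and macrophages exposed to chemicals for 24 h; IL-8 quantified by ELISA and compared against the DMSO baseline, with SRB total-protein staining in parallel cultures for cytotoxicity.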

Read-out in assay [10]: Interferon-inducible T-cell alpha chemoattractant (ITAC), CXCL11 (gene 6373)
Kind of assay: BSK_BE3C_ITAC: BioMAP Diversity Plus: BE3C Assay for Interferon-inducible T-cell alpha chemoattractant (ITAC) Biomarker Activity (AID 2284279). Particulars: primary human bronchial epithelial cells. In a few lines:
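Steps: dose human bronchial epithelial cells with chemical; incubate 24 h; measure I-TAC by ELISA; fit endpoint in positive direction against DMSO control. Cytotoxicity was checked in parallel cultures by SRB staining at harvest.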

Read-out in assay [11]: Epidermal growth factor receptor (EGFR), EGFR (gene 1956)
In words: BSK_BE3C_EGFR: BioMAP Diversity Plus: BE3C Assay for Epidermal growth factor receptor (EGFR) Biomarker Activity (AID 2284281). To be noted: primary human bronchial epithelial cells. In a few lines: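 Compound is added to human bronchial epithelial cells, cells incubate 24 h, then EGFR is detected by ELISA. Values reflect positive-direction fitting relative to DMSO.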

Read-out in assay [12]: KRT18 (gene 3875)
Kind of assay: BSK_BE3C_Keratin818: BioMAP Diversity Plus: BE3C Assay for Keratin 818 Biomarker Activity (AID 2284282). Particulars: primary human bronchial epithelial cells. An outline of the steps:
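Human primary bronchial epithelial cells in the BE3C system were exposed to test chemical for 24 h, then Keratin 8/18 was quantified by ELISA. Activity was fitted in the positive direction against DMSO as negative control and baseline.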

Read-out in assay [13]: Interleukin-8 (IL8), CXCL8 (gene 3576)
Kind of assay: BSK_BE3C_IL8: BioMAP Diversity Plus: BE3C Assay for Interleukin-8 (IL8) Biomarker Activity (AID 2284280). Particulars: primary human bronchial epithelial cells. An outline of the steps:
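IL-8 signal gain, normalised to DMSO vehicle, was scored after a 24 h chemical exposure of primary human bronchial epithelial cells, with detection by ELISA.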

Read-out in assay [14]: Intercellular Adhesion Molecule 1 (ICAM1), ICAM1 (gene 3383)
In words: BSK_BE3C_ICAM1: BioMAP Diversity Plus: BE3C Assay for Intercellular Adhesion Molecule 1 (ICAM1) Biomarker Activity (AID 2284278).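 Note: cell-surface ICAM-1 protein level quantified by ELISA.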 To be noted: primary human bronchial epithelial cells. In a few lines: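 Primary human bronchial epithelial cells were exposed to compound for 24 h, after which cell-surface ICAM-1 was quantified by ELISA. Activity was fitted in the gain-of-signal direction against DMSO as negative control and baseline.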

As for `CS(C)(=O)=O`, the outcome with Decorin, DCN (gene 1634) was “inactive”; in assay [1], “inactive”; in assay [2], “inactive”; in assay [3], “inactive”.
On to `O=C(O)C(F)(F)C(F)(F)C(F)(F)F`, for which the outcome in assay [4] is “inactive”; in the assay with Decorin, DCN (gene 1634) it was “inactive”; with KRT18 (gene 3875) [5] it was “inactive”; in assay [1], “inactive”; in assay [2], “inactive”; in assay [3], “inactive”. The result in assay [6], in [7], in assay [8], in assay [9], in assay [10] and in assay [11] was inactive. Further, the result with KRT18 (gene 3875) [12] was inactive.
As for `CCCCCCCCC(F)(F)C(F)(F)C(F)(F)C(F)(F)C(F)(F)C(F)(F)F`, the outcome was “inactive” in assay [4]; “inactive” in the assay with Decorin, DCN (gene 1634); “inactive” with KRT18 (gene 3875) [5]; “inactive” in assay [1]; “inactive” in assay [2]; “inactive” in assay [3]. Moreover, the result in assay [6], in assay [7], in [8], in assay [9], in assay [10] and in assay [13] was inactive. For the same compound, in the assay with KRT18 (gene 3875) [12], the result was inactive.
As usually defined, the AC50 is the midpoint of the concentration-response curve, whichever way the signal moves. `O[Si](c1ccccc1)(c1ccccc1)c1ccccc1`: the outcome in the assay with Decorin, DCN (gene 1634) was “inactive”; in assay [3] it was “inactive”. Besides, the figures for the concentration at half-maximal activity (AC50) in assay [1] and in [2] were 23.8 µM (active) and 13.9 µM (active), respectively.
`O=C(O)C(F)(F)C(F)(F)C(F)(F)C(F)(F)C(F)(F)C(F)(F)C(F)(F)C(F)(F)C(F)(F)C(F)(F)C(F)(F)C(F)(F)C(F)(F)F`: the outcome was “inactive” in assay [4]; “inactive” with Decorin, DCN (gene 1634); “inactive” with KRT18 (gene 3875) [5]; “inactive” in assay [1]; “inactive” in assay [2]; “inactive” in assay [3]. Besides, the outcome in assay [6], in [7], in assay [8], in assay [9], in assay [14] and in assay [10] was inactive. The outcome (in assay [11]; in the assay with KRT18 (gene 3875) [12]) was inactive. Further, the AC50 in assay [10] was 0.0259 µM (active).
`CC(CCl)OP(=O)(OC(C)CCl)OC(C)CCl` (stereo unspecified): the outcome with Decorin, DCN (gene 1634) was “inactive”; in [1], “inactive”; in [2] it was “inactive”; in [3] it was “inactive”.
With `CCCCNc1ccccc1`, the outcome with Decorin, DCN (gene 1634) is “inactive”; in assay [1] it was “inactive”; in assay [2], “inactive”; in assay [3], “inactive”.
As for `N=C(N)C(F)(F)C(F)(F)C(F)(F)C(F)(F)C(F)(F)C(F)(F)C(F)(F)F`, the outcome was “inactive” in assay [4]; “inactive” in the assay with Decorin, DCN (gene 1634); “inactive” with KRT18 (gene 3875) [5]; “inactive” in [1]; “inactive” in assay [2]; “inactive” in assay [3]. Moreover, the result (in assay [6]; in assay [7]; in assay [8]; in assay [9]; in [10]; in the assay with KRT18 (gene 3875) [12]) was inactive. In addition, in assay [9], the AC50 was 30 µM (active).
For the compound `O=S(=O)(OCCOC(F)(F)F)C(F)(F)F`, the outcome in [4] was “inactive”; with Decorin, DCN (gene 1634), “inactive”; with KRT18 (gene 3875) [5] it was “inactive”; in assay [1], “inactive”; in [2] it was “inactive”; in [3], “inactive”. Besides, the outcome in assay [6], in assay [7], in assay [8], in assay [9], in assay [10] and in [13] was inactive. The outcome with KRT18 (gene 3875) [12] was inactive.
As for `O=C(O)C=C(C(F)(F)F)C(F)(F)F`, the outcome in assay [4] was “inactive”; in the assay with Decorin, DCN (gene 1634) it was “inactive”; with KRT18 (gene 3875) [5], “inactive”; in [1], “inactive”; in assay [2], “inactive”; in assay [3], “inactive”. Also, the result (in assay [6]; in assay [7]; in assay [8]; in [14]; in assay [10]; with KRT18 (gene 3875) [12]) was inactive. Also, the AC50 in assay [9] is 6.29 µM (active) and 10.8 µM (active).
